From PubChem BioAssay (NCI)
The panel holds about 79,000 compounds, 15% with a hit somewhere; the sample as a whole holds those more often. A number with no mark means an inactive call. Calls of active or inactive are those of the source. Cut-off read from the data, not from the text of the source: active = growth inhibition above about 70%; inactive = the rest.

Test: NCI Yeast Anticancer Drug Screen. Data for the mlh1 rad18 strain (AID 175)
Settings: S. cerevisiae mlh1 rad18 strain growth inhibition; at 50.0 µM; stronger effect = higher value
Procedure, shortened: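 Inhibition values reflect reduced growth of mutant yeast versus vehicle-treated controls following compound exposure; the mutations affect DNA damage repair.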

Structure (SMILES)	growth inhibition
CC(=O)O[C@H]1CC[C@]2(C)C3=CC[C@]4(C)[C@@H](C(C)=O)CC[C@H]4[C@@]34C=C[C@]2(C1)C1C(=O)OC(=O)C14 (stereo not given in full)	70.8% (active)
Cc1cc(O)c2c(c1)C(=O)c1c(c(O)cc(O)c1-c1c(O)cc(O)c3c1C(=O)c1cc(C)cc(O)c1C3=O)C2=O	59.1%
NC(=O)/C(=N\NC(=O)c1cc2ccccc2cc1O)C1C(=O)N(c2ccccc2)N=C1N (stereo not given)	67.4%
CCNC(=S)NNC(=S)NNc1ccccc1	38.5%
OCC(O)C(O)C(O)C(O)C(O)C(/C=N/Nc1ccccc1)=N/Nc1ccccc1 (stereo not given)	66.1%
O=C(CN(Cc1ccccc1)Cc1ccccc1)c1ccccc1	15.4%
COC(=O)C1CCC(c2ccccc2)CC1C(=O)OC (stereo not given)	28.6%
COc1ccc2c(c1)C(=O)C(Br)CC2 (stereo not given)	65.8%
O=C1c2ccccc2C(=O)c2sc(Nc3ccc(Cl)cc3)nc21	91.2% (active)
O=Nc1c(-c2cccc([N+](=O)[O-])c2)nc2cnccn12	97.5% (active)
CC/C(=N\NS(=O)(=O)c1ccc(C)cc1)c1cccc(OC)c1	92.2% (active)
NNC(=S)NN/C=C(\C=Nc1ccccc1)[N+](=O)[O-]	68.8%
CC(C)(C)c1ccc(CN2CCN(C(c3ccccc3)c3ccc(Cl)cc3)CC2)cc1 (stereo not given)	52.5%
O=C1OCc2cccc3cccc1c23	62%
CC(C)CC(NC(=O)COc1c(Cl)cc(Cl)c(Cl)c1Cl)C(=O)O (stereo not given)	25.9%
